Inconclusive results are not listed. The source made the active and inactive calls. The call rests on the fitted dose curve; in most records, active means well fitted inhibition curve with a large enough effect; inconclusive means small, poorly fitted or top-dose-only effect; inactive means flat fitted curve, though single readings scatter.
Columns and labels:
Experiment in all cases: qHTS profiling for inhibitors of Plasmodium falciparum proliferation (AID 504749); further: nearly all actives have a fitted effect of over 60% in size
Conditions in all cases: P. falciparum in erythrocytes, SYBR Green DNA, 72 h; series mostly up to 28.7 µM
[1] = system: CP269
Outline: (§1)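 Infected RBCs, 0.3% parasitemia/2.5% Hct final; cpd 72 h, 37 C, 5% CO2; lysis buffer with saponin/triton/SYBR Green I, o/n RT dark; FI 485/535; norm. to artemisinin (0.29 uM) and DMSO.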

[2] = system: CP286
Outline: as §1

[3] = system: CP291
Outline: as §1

[4] = system: CP297
Outline: as §1

[5] = system: CP305
Outline: as §1

[6] = system: CP315
Outline: as §1

[7] = system: CP325
Outline: as §1

[8] = system: CP329
Outline: as §1

[9] = system: CP335
Outline: as §1

[10] = system: DFO2036
Outline: as §1

[11] = system: DIV14
Outline: as §1

[12] = system: DIV17
Outline: as §1

[13] = system: DIV30
Outline: as §1

[14] = system: Dd2
Outline: as §1

[15] = system: ECU
Outline: as §1

[16] = system: FAB9
Outline: as §1

[17] = system: GB4
Outline: as §1

[18] = system: HB3
Outline: as §1

[19] = system: ICS
Outline: as §1

[20] = system: JCK
Outline: as §1

Measured: Potency

CC(=O)Oc1ccc(C2(c3ccc(OC(C)=O)cc3)C(=O)Nc3ccccc32)cc1
inactive: all assays above

COc1cc(C(=O)N2CCOCC2)cc(OC)c1OC
inactive: all assays above

O=c1[nH]c(=O)c2[nH]c(=O)[nH]c2[nH]1
inactive: all assays above

CC(=O)NC(Cc1ccccc1)C(=O)O (stereo not given)
inactive: all assays above

Cc1cccc(Nc2cc(Cl)nc(SCC(=O)O)n2)c1C
inactive: all assays above

O=C(O)COc1nn(Cc2ccccc2)c2ccccc12
inactive: all assays above

NC(CSCC(=O)O)C(=O)O (stereo not given)
inactive: all assays above

COc1cc2[nH]c(=O)[nH]c(=O)c2cc1OC
inactive: all assays above

O=Cc1ccccc1C=O
inactive: all assays above

CC[C@@]1(c2ccccc2)NC(=O)N(C)C1=O
inactive: all assays above

CC(C)(C)NCC(O)COc1ccc(NC(=O)NC2CCCCC2)cc1 (stereo not given)
inactive: all assays above

Cc1cc(CC(=O)O)n(C)c1C(=O)c1ccc(Cl)cc1
inactive: all assays above

O=C(Oc1ccccc1C(=O)O)c1ccccc1O
inactive: all assays above

Source: PubChem BioAssay (NCATS)
